According to PubChem BioAssay AID1117319 (Southern Research Institute, 2015):
Several values for one entry are separate records, joined by “and”; a condition that tells them apart may be missing. Equal entries are not always repeated. Out of some 260,000 compounds screened, about 1,500 (0.58%) were called active. Inconclusive results (about 5%) are left out.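 Rule for the calls: active = inhibition above a set limit at one or more doses, reproduced on every date tested; inconclusive = results disagree between test dates, or hit never tested in dose response; inactive = the rest.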 A selection follows. Potency and affinity values are given separately.

target: Virion infectivity factor (Human immunodeficiency virus type 1 group M subtype B (isolate BH10)) + Virion infectivity factor (Human immunodeficiency virus type 1 group M subtype B (isolate BRU/LAI)) + Virion infectivity factor (Human immunodeficiency virus type 1 group M subtype B (isolate PCV12)) + Virion infectivity factor (Human immunodeficiency virus type 1 group M subtype B (isolate HXB2)) + DNA dC->dU-editing enzyme APOBEC-3G (Homo sapiens) (UniProt P69720+P69721+P69722+P69723+Q9HC16); assay: inhibitors of Vif binding to APOBEC3G peptide, primary screen, biochemical, TR-FRET, GST-Vif 1-94, biotin-A3G peptide, dose response retest (AID 1117319); conditions: hits give high values;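 note: Vif residues 1-94 fused to GST binding biotinylated APOBEC3G peptide 110-148; 0% = full assay without inhibitor and 100% = GST in place of GST-Vif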

inhibition, inactive:
O=C(Nc1ccc(NS(=O)(=O)c2ccccc2)cc1)c1ccccc1Cl 9.4%
CCc1ccccc1NC(=O)Nc1ccc2c(c1)OCO2 -3.87%
Cn1cccc1C(=O)NC(=O)COC(=O)C12CC3CC(CC(O)(C3)C1)C2 9.63%
Cn1cccc1C(=O)NC(=O)COC(=O)CC12CC3CC(CC(C3)C1)C2 -0.55%
COc1ccc(Br)cc1/C=N/NC(=O)c1cccnc1 4.05%
CCC(C(=O)O)N1C(=O)/C(=C/C(C)=C/c2ccccc2)SC1=S (stereo unspecified) -2.68%
O=C(O)C(Cc1ccccc1)N1C(=O)/C(=C/c2ccccc2)SC1=S (stereo unspecified) -5.34%
O=C(O)CCN1C(=O)/C(=C\c2ccc(-c3nc4ccccc4s3)o2)SC1=S 32.3%
O=C(O)C(Cc1ccccc1)N1C(=O)/C(=C/c2cccs2)SC1=S (stereo unspecified) 24.3%
O=C(O)CCN1C(=O)/C(=C/c2ccc(-c3nc4ccccc4s3)o2)SC1=S 1.36%
O=C(O)CN1C(=O)/C(=C/C=C/c2ccccc2)SC1=S 5.16%
CCOc1cc(C2NC(=O)NC(C)=C2C(=O)OCc2ccccc2)ccc1O (stereo unspecified) 0.18%
CCOC(=O)N1CCN(Cc2nc3c(c(=O)[nH]c(=O)n3C)n2Cc2ccccc2C)CC1 23.6%
O=C(CNC(=O)c1ccccc1)Nc1ccsc1C(=O)O -11.3%
COc1ccc(Cc2noc(CN3CCNC(=O)CC3)n2)cc1OC 3.31%
O=c1c2nnn(Cc3ccccc3)c2ncn1C/C=C/c1ccccc1 -0.52%
Nc1ccc2c3c(ccc([N+](=O)[O-])c13)CC2 -1.18%
CC(=O)c1ccc2c3c(ccc([N+](=O)[O-])c13)CC2 -4.85%
Cc1nnc(SCCn2c(N3CCCCC3)nc3c2c(=O)[nH]c(=O)n3C)s1 0.62%
COc1ccccc1CNC(=O)CCn1c(=O)oc2ccccc21 0.68%
CCOc1ccccc1CNC(=O)Cn1c(=O)oc2ccccc21 72.4%
O=C(Nc1ccccc1N1CCOCC1)c1ccc2c(c1)OCCO2 -3.74%
CC(OC(=O)/C=C/c1ccc2ccccc2n1)C(=O)N(C)c1ccccc1 (stereo unspecified) 1.44%
Cc1ccc(Cn2nnnc2CN2CCC(O)(c3ccccc3F)CC2)cc1 20%
CCCCCCCCS(=O)CCC(=O)O (stereo unspecified) 11.3%
CCCCCCCCCCCCC(=O)CCCCC(=O)O -6.1%
O=C1CC(N2CCN(c3ccc(C(=O)c4ccc(F)cc4)cc3)CC2)C(=O)N1 (stereo unspecified) 28.2%
CC(C)(C)NC(=O)c1sccc1C(=O)O 9.39%
Cc1ccc(C)n1-c1ccsc1C(=O)CC#N 22.9%
O=C(CNC(=O)c1cccc(Cl)c1)NCCCSc1ccccc1 -1.26%
Nc1nc(N)c2cc(Sc3ccc(Cl)cc3)ccc2n1 -22.4%
Cc1cc(-c2ccccc2)n(-c2ccccc2)n1 3.24%
Cc1cc(-c2ccco2)n(CC(=O)O)n1 5.45%
COc1ccc(NC(=S)NCCc2ccccc2)c(OC)c1 18.1%
COc1ccc(NC(=S)NCCc2c[nH]c3ccccc23)c(OC)c1 20.9%
COc1cc(OC)cc(C(=O)N2CCCC(c3nc(-c4ccc(C)o4)no3)C2)c1 (stereo unspecified) 32.4%
COc1cccc(CN2CC(C(=O)N(C)CCCC3CCCC3)CCC2=O)c1 (stereo unspecified) -1.28%
Cc1ccc2[nH]c(=O)c(C(c3nnnn3C3CCCC3)N3CCCc4ccccc43)cc2c1 (stereo unspecified) 16.5%
CCC(C)(C)n1nnnc1C(c1cc2cc(OC)ccc2[nH]c1=O)N1CCc2ccccc21 (stereo unspecified) 3.72% and -1.49%
O=c1cc(CSc2nnc(Nc3ccccc3F)s2)nc2sccn12 -10.7%
COc1ccccc1C(CNC(=O)c1ccc(OCc2c(C)noc2C)cc1)N1CCCC1 (stereo unspecified) 7.05%
COc1cc(C(=O)NCC(c2ccco2)N2CCCC2)ccc1OCc1ccccc1 (stereo unspecified) 3.67%
Cc1ccc(NC(=O)COC(=O)CN2CCSC2=O)cc1Cl 7.83%
Cc1ccc(/C=C2/CNC/C(=C/c3ccc(C)cc3)C2=O)cc1 4.14%
Cc1ccc(/C=N/N=C/c2ccc(C)cc2)cc1 1.03%
Cc1nc2ccccc2n1CCN1CCOCC1 -1%
COC(=O)c1nn(-c2ccc(Oc3ccccc3)cc2)c(=O)cc1O 2.63%
Nc1ccc(S(=O)(=O)N2CCOCCOCCOCCOCCOCC2)cc1 1.81%
C=C(C)C(=O)OCC(=O)NCc1ccccc1 -3.45%
Oc1ccccc1/C=N/NC1=NCCCCC1 -2.42%
Oc1ccc(/C=N/NC2=NCCCCC2)cc1 27.5%
O=C(O)c1cccc(S(=O)(=O)Nc2cccc(S(=O)(=O)N3CCCCCC3)c2)c1 4%
Cc1cccc(N(Cc2ccccc2F)S(C)(=O)=O)c1 22.4%
c1coc(C2=Nc3cccc4cccc(c34)N2)c1 8.06%
COc1ccc(C2=Nc3cccc4cccc(c34)N2)cc1 -2.87%
CC(C)C1=Nc2cccc3cccc(c23)N1 -3.35%
Fc1ccc(C2=Nc3cccc4cccc(c34)N2)cc1 -0.82%
CC(=O)c1ccc(NC(=O)CCCN2C(=O)/C(=C/C(C)=C/c3ccccc3)SC2=S)cc1 4.61%
CC(=C\c1ccccc1)/C=C1/SC(=O)N(CCCC(=O)Nc2ccc(C(=O)O)cc2)C1=O 0.71%
CC(=C\c1ccccc1)/C=C1/SC(=S)N(CCC(=O)O)C1=O -2.12%
CC(=C\c1ccccc1)/C=C1/SC(=S)N(CCCC(=O)O)C1=O 2.05%
CC1=C(C(=O)N(C)C)C(c2cccs2)NC(=O)N1 (stereo unspecified) 4.4%
O=C(CS(=O)(=O)c1ccc(F)cc1)N1CCN(c2ccccc2)CC1 -1.09%
Cc1ccc(Nc2ccccc2)cc1 6.07%
c1ccc(Nc2ccccc2)cc1 -0.33%
Cc1cc(NC(=O)CSc2nnc(C)n2-c2ccccc2)no1 1.46%
COC(=O)[C@@H](NC(=O)O[C@H]1C(=O)c2ccc(OC)cc2O[C@@H]1c1ccc2c(c1)OCO2)C(C)C 12.9%
COc1ccc2c(c1)O[C@H](c1ccc3c(c1)OCO3)[C@@H](OC(=O)N[C@H]1CCCc3ccccc31)C2=O 4.66%
CC(OC(=O)CCc1nc2ccccc2[nH]c1=O)C(=O)c1ccccc1 (stereo unspecified) 6.75%
COC(=O)c1ccc2c(=O)[nH]c(CN3c4ccccc4CC3C)nc2c1 (stereo unspecified) 8.14%
CC1Cc2ccccc2N1Cc1nc2cc(Cl)ccc2c(=O)[nH]1 (stereo unspecified) 7.91%
O=C(Cn1cnc2ccccc21)NCCCN1CCOCC1 -5.55%
O=C(NNS(=O)(=O)c1ccccc1[N+](=O)[O-])c1ccc(F)cc1 -0.91%
O=C1NC(=O)/C(=C\c2ccc(Sc3ccc(Cl)cc3)o2)N1 21.1%
O=C1NC(=O)/C(=C/c2ccc(N3CCOCC3)o2)N1 12.2%
Cc1nnc(SCC(=O)NNC(=O)c2ccco2)n1-c1ccccc1 6.15%
Cc1cccc(N2CC(C(=O)Nc3ccccc3N3CCOCC3)CC2=O)c1C (stereo unspecified) -2.77%
CCn1c(SCC(=O)Nc2cc(C)on2)nnc1-c1ccccc1 -1.57%
CCCCn1c(SCC(=O)Nc2cc(C)on2)nnc1-c1cccnc1 -3.02%
CCc1nc(SCC(=O)c2ccccc2)c2c(=O)n(C)c(=O)n(C)c2n1 -11.9%
CC1(c2ccc([N+](=O)[O-])cc2)NC(=O)N(CC(=O)Nc2cccnc2Cl)C1=O (stereo unspecified) -4.51%
COc1cc(N=C2C(=O)N3c4c(cccc42)C(C)=CC3(C)C)cc(OC)c1 -3.94%
CC1=CC(C)(C)N2C(=O)C3(C(C#N)=C(N)Oc4cc(O)ccc43)c3cccc1c32 (stereo unspecified) 4.05%
CN(C)c1oc(-c2ccco2)nc1S(=O)(=O)c1ccc(Br)cc1 10.3%
Cc1cc(NC(=O)c2coc(=O)c(Br)c2)ccc1C(C)C 10.6%
CC(C)CNC(=O)c1coc(=O)c(Br)c1 12.1%
O=C(Nc1ccc(Br)cn1)c1ccc2ccccc2c1 -12.4%
COc1ccccc1NC(=O)c1coc(=O)c(Br)c1 13.2%
O=C(NCCc1ccc(F)cc1)c1coc(=O)c(Br)c1 -6.83%
O=C(Nc1ccc(Br)cn1)c1cccc(C(=O)Nc2ccc(Br)cn2)c1 -16%
CCCN(CC(=O)Nc1ccccc1OC)C(=O)c1ccc2[nH]c3c(c2c1)CC(C)CC3 (stereo unspecified) 2.48%
C[C@@H]1NC(=O)[C@H](CC(N)=O)NC(=O)c2cc([N+](=O)[O-])cc(I)c2OCC[C@@H](C(=O)NC(CC(=O)O)C(N)=O)NC1=O (stereo partly specified) 10.6%
Cc1csc(SC(C)C(=O)Nc2ccccc2C)n1 (stereo unspecified) -12.6%
Cc1ccc(C2=NC(C)(C)N=C2SCC(=O)Nc2ccc(Cl)cc2)cc1 2.26%
O=C(NC(=S)Nc1cc(-c2nc3ccccc3[nH]2)ccc1Cl)c1ccc2c(c1)OCO2 6.14%
C[C@H]1CN([C@@H](C)CO)C(=O)CCCn2nncc2CO[C@@H]1CN(C)Cc1ccc(Cl)c(Cl)c1 -0.91%
